In all, about 44,000 compounds went through this assay and fewer than 10 were called active. Inconclusive results (about 2%) are left out. A selection follows. Unmarked numbers belong to inactive results. Calls follow the shape of the dose curve; as a rule, active = well fitted curve in the direction sought with a large enough effect; inconclusive = small, poorly fitted or top-dose-only effect, or another doubt; inactive = no such curve, though single readings can be large or run the other way.
Target: Galactokinase (Homo sapiens) (UniProt P51570)
Assay: qHTS Assay for Inhibitors of Human Galactokinase (GALK): NCGC Sytravon Library Screen;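 also: plate controls were full GALK reaction for no effect and reaction lacking GALK for full effect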
Conditions: recombinant GALK, Kinase-Glo ATP luminescence, 1 h; series mostly up to 57.5 µM; activity, negative = inhibition: at the top concentration
From the text: Inherited deficiency of galactose-1-phosphate uridyltransferase (GALT) can result in a potentially lethal disorder called Classic Galactosemia (OMIM 230400). Several lines of evidence indicate that an elevated level of galactose-1-phosphate (gal-1-p), the product of galactokinase (GALK), is a major, if not sole, pathogenic mechanism in patients with classic galactosemia. Therefore, finding inhibitors of GALK is a potential novel therapy for this inherent metabolic disease and is the long term goal of this project. This screen is run against the NCGC Sytravon compound library collection. GALK (provided by Kent Lai) was assayed using ATP and D-(+)-Galactose (Sigma-Aldrich cat# G0750) as substrates. Promega Kinase-Glo Plus technology was used to detect kinase activity. Reactions with and without GALK were used as negative and positive controls together with Protein Tyrosine Phosphatase CD45 inhibitor (EMD Bioscience cat# 540215) which is shown to inhibit GALK activity. Decrease in activity corresponds to inhibition of the enzyme is the desired outcome for this assay. NIH Molecular Libraries Probe Production Network [MLPCN] NIH Chemical Genomics Center [NCGC] Grant: R03 MH085689-01 PI Name: Kent Lai Ph.D., University of Utah
NCGC Assay Protocol Summary: Three uL/well of ATP-buffer solution (35 uM ATP, 20mM HEPES pH8.0, 5 mM MgCl2, 60 mM NaCl, 1 mM DTT, 0.01% BSA final concentration) was dispensed into 1536-well, assay plates (Greiner, solid white medium-binding plates) with Aurora Discovery BioRAPTR Flying Reagent Dispenser (FRD; Beckton-Dickenson). Compound solution (23 nL) was transferred to the assay plate using the Kalypsys 1536-pin tool. One uL/well GALK-galactose solution (5 nM GALK, 100 uM galactose, 20 mM HEPES pH8.0, 5 mM MgCl2, 60 mM NaCl, 1 mM DTT, 0.01% BSA final concentration) was then added using the FRD yielding a total kinase reaction volume of 4 uL/ well. After 1 hour of room temperature incubation, 4 uL Kinase-Glo Plus reagent was added for a final assay volume of 8 uL/ well. Luminescence was detected with the ViewLux plate reader (Perkin Elmer, Waltham, MA) after 10 min incubation using a 1 sec exposure time and 2x binning.

Galactokinase (Homo sapiens), sequence (P51570 whole entry, looked up): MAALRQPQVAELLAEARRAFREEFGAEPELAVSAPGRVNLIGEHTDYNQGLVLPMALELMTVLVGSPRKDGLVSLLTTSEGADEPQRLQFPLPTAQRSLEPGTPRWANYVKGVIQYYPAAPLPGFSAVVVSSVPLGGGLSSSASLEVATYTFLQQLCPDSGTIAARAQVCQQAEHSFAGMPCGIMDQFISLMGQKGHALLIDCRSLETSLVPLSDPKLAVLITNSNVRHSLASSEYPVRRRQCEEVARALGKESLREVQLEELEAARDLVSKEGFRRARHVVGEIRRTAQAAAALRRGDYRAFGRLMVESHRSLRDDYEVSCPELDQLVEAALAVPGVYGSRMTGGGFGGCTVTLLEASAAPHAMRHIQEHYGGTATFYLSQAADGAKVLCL

Point of comparison: COc1ccc(NC(=O)CCNS(=O)(=O)c2ccc3c(c2)CCCC(=O)N3)cc1Cl, “activity, negative = inhibition” value -1.34%. Against it:
- C=Cc1ccc(Cn2c(C(=O)O)c(CNC3CCCC3)c3ccc(C)cc32)cc1 — higher, 2.49%
- CCS(=O)(=O)N1CCC(n2c(C)nc3cccnc32)CC1 — lower, -3.09%
- Cc1ccc(C(=O)CSc2nc(-c3ccccc3)nc3c2CCCC3)c(C)c1 — higher, 0.195%
- Cc1ccc(C(=O)NCCSc2c(C)[nH]c3ccccc23)cc1C — higher, 5.45%
- COc1ccc(CCNC(=O)c2c3c(nc4ccccc24)C(=O)N(C2CCCCC2)C3)cc1OC — higher, -0.522%
- Cc1ccc(CNC(=O)c2ccc(CS(=O)Cc3cccc(Cl)c3)o2)cc1 (configuration not stated) — higher, 4.65%
- CC1Cc2cc(S(=O)(=O)CCC(=O)Nc3ccc(F)c(Cl)c3)ccc2N1C(=O)C1CC1 (configuration not stated) — higher, 0.973%
- CCCN1CCN(CCCNC(=O)c2cnn(-c3ccc(C)cc3)c2-n2cccc2)CC1 — higher, -0.365%
- Cn1c(=O)c2c(SCC(=O)NCC3CCCO3)nc(-c3ccccc3F)nc2n(C)c1=O (configuration not stated) — higher, -0.321%
- COC(=O)c1cnc(N2CCN(c3ccccc3OC)CC2)c2ccccc12 — higher, 0.685%
- CN1c2ccc(Cl)cc2-c2nc(SCC(=O)Nc3cc(F)ccc3F)ncc2S1(=O)=O — lower, -2.3%
- COc1ccc(Nc2cc(C(=O)NCCCN(C)c3ccccc3)c3ccccc3n2)c(OC)c1 — higher, 3.84%
- COc1cccc(CNC(=O)C(=O)NCC(c2cccs2)S(=O)(=O)c2ccccc2)c1 (configuration not stated) — higher, 3.24%
- Cc1cccc(-n2ncc(C(=O)N3CCN(c4ccc(Cl)cc4)CC3)c2C2CCN(C(=O)OC(C)(C)C)CC2)c1 — higher, 4.36%
- Cc1cccc(N(C)C(=O)c2cc(S(=O)(=O)N3CCCCC3)c[nH]2)c1 — higher, 0.584%
- CCOC(=O)c1c(SCC(=O)Nc2cccc(C)c2C)nc(=O)[nH]c1C — higher, -0.958%
- CCc1ccc(NC(=O)C2CCCN2S(=O)(=O)c2ccc3nc(-c4ccccc4)[nH]c3c2)cc1 (configuration not stated) — higher, 3.02%
- COC(=O)c1scc(-c2ccccc2)c1S(=O)(=O)Nc1ccccc1 — lower, -4.52%
- CC1CCN(S(=O)(=O)c2ccc3c(c2)N(CC(=O)NCc2ccccc2Cl)C(=O)CO3)CC1 — higher, 5.21%
- COc1ccc(N2CCN(C3=NS(=O)(=O)C(c4cccc(Br)c4)=C3C)CC2)cc1 — lower, -8.33%
- CCOc1ccc(CNC(=O)CCc2c(C)nn(-c3ccc(N4CCCCC4)nn3)c2C)cc1 — higher, 1.04%
- COc1ccc(OC)c(-c2nc(C(N)=O)c3c(n2)n(-c2ccc4c(c2)OCO4)c(=O)n3C)c1 — higher, -0.207%
- O=C(NCc1ccc(F)cc1)c1ccc2nc(N3CCCCC3)sc2c1 — higher, 1.1%
- COc1cc(OC)c(C2C=C(C(=O)O)Nc3ncnn32)cc1OC (configuration not stated) — higher, 1.86%
- CCOc1cc(/C=C(\C#N)C(=O)Nc2ccccc2C)ccc1OCc1cc(=O)n2nc(CC)sc2n1 — higher, 5.9%
- O=C(Nc1ccc2nc(SCCOc3ccccc3Cl)sc2c1)c1ccco1 — lower, -12.7%
- Cc1ccc(-c2nnc(SCC(=O)NCc3ccccc3)nc2-c2ccc(C)cc2)cc1 — higher, -0.152%
- COc1cc(NC(=O)Cn2c(=O)n(Cc3ccco3)c(=O)c3oc4ccccc4c32)cc(OC)c1 — higher, 4.91%
- Cc1ccccc1CN1CCC(CNC(=O)c2cc3ccc4cccnc4c3[nH]2)CC1 — higher, 1.34%
- Cc1cc(C)c2oc(C(=O)Nc3ccc(S(=O)(=O)N(C)c4ccccc4)cc3)cc(=O)c2c1 — higher, 8.51%
- Cc1ccc(-c2nc(CS(=O)(=O)CC(=O)NCc3ccccc3Cl)c(C)o2)cc1 — higher, 8.44%
- CC(=O)c1ccc(NC(c2ccc(F)cc2)c2nnc(-c3ccccc3)o2)cc1 (configuration not stated) — higher, 3.14%
- CCOc1ccc(CNC(=O)CCC(=O)N2CCSc3ccccc32)cc1 — higher, 0.849%
- COCCNC(=O)c1ccc2c(c1)N(Cc1cccc(Cl)c1)C(=O)c1ccccc1S2(=O)=O — higher, 3.54%
- COc1cc(NS(=O)(=O)c2ccc3c(c2)OCC(C(=O)N2CCCC2)O3)cc(OC)c1 (configuration not stated) — higher, 4.24%
- CCN(CC)C(=O)CSc1nc2cc3c(cc2c(=O)n1CCCC(=O)NCc1ccc2c(c1)OCO2)OCO3 — higher, -0.0389%
- Cc1oc2c(c1C(=O)Nc1ccc(F)c(F)c1)C1=NCCN1C=N2 — higher, 3.77%
- O=C(NCC(c1cccnc1)N1CCc2ccccc21)c1cccc(C(F)(F)F)c1 (configuration not stated) — higher, 0.389%
- O=C(CN1c2ccccc2S(=O)(=O)c2ccccc21)Nc1cccc(C(F)(F)F)c1 — higher, -0.526%
- COc1ccc(NC(=O)CSC2=Nc3ccccc3C3=NC(CC(=O)NCc4ccccc4OC)C(=O)N23)cc1Cl (configuration not stated) — lower, -6%
- CCN(CC)CCNC(=O)c1cc2c(=O)oc3ccc(C)cc3c2s1 — higher, 9.39%
- CCOC(=O)c1cc(-c2ccccc2)n(CCC(=O)Nc2ccccc2CC)c1C — higher, 2.18%
- COC(=O)c1sc2ncccc2c1-n1c(C)ccc1C — higher, 4.85%
- Cc1ccc2nc(/C(C#N)=C/c3ccccc3F)[nH]c2c1 — higher, -0.875%
- COCCCNC(=O)C1CCC(CNS(=O)(=O)c2ccc(OC)cc2)CC1 (configuration not stated) — higher, 2.75%
- CCOC(=O)c1c(C)oc2nc(C)nc(N3CCN(c4ccc(OC)cc4)CC3)c12 — lower, -1.37%
- NS(=O)(=O)c1ccc(CCNC(=O)CCCCCn2c(=O)[nH]c3ccccc3c2=O)cc1 — higher, 0.328%
- COc1ccc(S(=O)(=O)Nc2cc3c(C(=O)OC(C)C)c(C)oc3c3ccccc23)cc1 — higher, -0.0371%
- COc1ccc(C(=O)CSc2c(C(C)C)cnc3c2c(=O)n(C)c(=O)n3C)cc1 — higher, 1.18%
- NS(=O)(=O)c1ccc2nc(NC(=O)COc3ccccc3)sc2c1 — higher, -0.423%
- Cc1ccccc1C(=O)N(Cc1ccc(N(C)C)cc1)CC1CCCO1 (configuration not stated) — higher, 0.0459%

Reference: PubChem BioAssay AID1347072 (National Center for Advancing Translational Sciences (NCATS), 2019)
